# Experimental data as given in PubChem BioAssay AID1159580 (chemical genetic matrix, 2015).
# Where “and” joins values, the source holds several entries; their conditions need not be identical. Equal entries are not always repeated. Among all 5,500 compounds or so, about 2,000 (36%) were called active. Not shown: some 18% with an inconclusive outcome. The list shows a part of the results. Unmarked numbers belong to inactive results. Rule as the data show it: active = normalized growth mostly below about 0.91 (no sharp cut-off); inconclusive = no clear call, values can overlap the other calls; inactive = mostly above about 0.92.
# Assay: chemical genetic growth profiling, strain panel (AID 1159580);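 also: tested at 20 µM; growth read once vehicle control cultures reached saturation at 30 °C; 1 = growth at the plate median or of vehicle wells; lower values mean less growth of the strain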
# Settings: S. cerevisiae deletion strains, growth OD
compound,measurement,setting,value
COc1ccc(CC(=O)c2ccc(O)cc2O)cc1,normalized growth,"locus YAL021C, strain ccr4, stronger effect = lower value",0.998
same,normalized growth,"locus YAL026C, strain drs2, stronger effect = lower value",0.954
same,normalized growth,"locus YAL030W, strain snc1, stronger effect = lower value",0.985
same,normalized growth,"locus YBL061C, strain skt5, stronger effect = lower value",0.986
same,normalized growth,"locus YBR009C, strain hhf1, stronger effect = lower value",0.937
same,normalized growth,"locus YBR021W, strain FUR4, stronger effect = lower value",0.894
same,normalized growth,"locus YBR023C, strain chs3, stronger effect = lower value",0.958
same,normalized growth,"locus YBR171W, strain sec66, stronger effect = lower value",0.973
same,normalized growth,"locus YBR229C, strain ROT2, stronger effect = lower value",0.969
same,normalized growth,"locus YBR231C, strain swc5, stronger effect = lower value",0.989
same,normalized growth,"locus YBR279W, strain paf1, stronger effect = lower value",0.99
same,normalized growth,"locus YCL011C, strain gbp2, stronger effect = lower value",0.973
same,normalized growth,"locus YCL016C, strain dcc1, stronger effect = lower value",0.961
same,normalized growth,"locus YCL029C, strain bik1, stronger effect = lower value",0.953
same,normalized growth,"locus YCL061C, strain MRC1, stronger effect = lower value",0.965
same,normalized growth,"locus YCL069W, strain vba3, stronger effect = lower value",0.982
same,normalized growth,"locus YCR088W, strain abp1, stronger effect = lower value",0.988
same,normalized growth,"locus YDL005C, strain med2, stronger effect = lower value",1.01
same,normalized growth,"locus YDL035C, strain GPR1, stronger effect = lower value",0.94
same,normalized growth,"locus YDL040C, strain nat1, stronger effect = lower value",0.977
same,normalized growth,"locus YDL074C, strain BRE1, stronger effect = lower value",0.848
same,normalized growth,"locus YDL101C, strain DUN1, stronger effect = lower value",0.969
same,normalized growth,"locus YDL185W, strain tfp1, stronger effect = lower value",0.983
same,normalized growth,"locus YDL192W, strain arf1, stronger effect = lower value",0.865 (active)
same,normalized growth,"locus YDR001C, strain nth1, stronger effect = lower value",0.992
same,normalized growth,"locus YDR069C, strain doa4, stronger effect = lower value",1
same,normalized growth,"locus YDR101C, strain arx1, stronger effect = lower value",0.956
same,normalized growth,"locus YDR137W, strain rgp1, stronger effect = lower value",0.733 (active)
same,normalized growth,"locus YDR159W, strain sac3, stronger effect = lower value",0.96
same,normalized growth,"locus YDR162C, strain NBP2, stronger effect = lower value",0.872
same,normalized growth,"locus YDR195W, strain ref2",1.19 [resistant] (active)
same,normalized growth,"locus YDR297W, strain sur2, stronger effect = lower value",0.988
same,normalized growth,"locus YDR318W, strain mcm21, stronger effect = lower value",0.912 (active)
same,normalized growth,"locus YDR334W, strain swr1, stronger effect = lower value",0.991
same,normalized growth,"locus YDR335W, strain msn5, stronger effect = lower value",0.975
same,normalized growth,"locus YDR388W, stronger effect = lower value",0.963
same,normalized growth,"locus YDR392W, strain spt3, stronger effect = lower value",0.455 (active)
same,normalized growth,"locus YDR502C, strain sam2, stronger effect = lower value",0.924
same,normalized growth,"locus YEL003W, strain gim4, stronger effect = lower value",0.969
same,normalized growth,"locus YEL037C, strain rad23, stronger effect = lower value",0.997
same,normalized growth,"locus YEL061C, strain CIN8 (second series), stronger effect = lower value",0.994
same,normalized growth,"locus YER015W, strain faa2, stronger effect = lower value",0.971
same,normalized growth,"locus YER016W, strain bim1, stronger effect = lower value",0.996
same,normalized growth,"locus YER110C, stronger effect = lower value",0.975
same,normalized growth,"locus YER111C, strain swi4, stronger effect = lower value",0.998
same,normalized growth,"locus YER155C, strain BEM2 (second series), stronger effect = lower value",0.768 (active)
same,normalized growth,"locus YER155C, strain BEM2, stronger effect = lower value",0.956
same,normalized growth,"locus YER167W, strain BCK2, stronger effect = lower value",0.962
same,normalized growth,"locus YFR010W, strain ubp6, stronger effect = lower value",1.01
same,normalized growth,"locus YGL078C, strain dbp3, stronger effect = lower value",0.983
same,normalized growth,"locus YGL086W, strain mad1, stronger effect = lower value",0.928 (active)
same,normalized growth,"locus YGL167C, strain pmr1, stronger effect = lower value",0.984
same,normalized growth,"locus YGL173C, strain kem1, stronger effect = lower value",0.979
same,normalized growth,"locus YGL227W, strain vid30, stronger effect = lower value",0.997
same,normalized growth,"locus YGL240W, strain doc1, stronger effect = lower value",0.925
same,normalized growth,"locus YGL248W, strain PDE1, stronger effect = lower value",0.922
same,normalized growth,"locus YGL253W, strain hxk2, stronger effect = lower value",0.982
same,normalized growth,"locus YGR135W, strain pre9, stronger effect = lower value",0.934
same,normalized growth,"locus YGR252W, strain gcn5, stronger effect = lower value",0.841
same,normalized growth,"locus YHR013C, strain ard1, stronger effect = lower value",0.963
same,normalized growth,"locus YHR027C, strain rpn1, stronger effect = lower value",0.987
same,normalized growth,"locus YHR030C, strain SLT2, stronger effect = lower value",0.953 and 0.949
same,normalized growth,"locus YHR079C, strain IRE1 (second series), stronger effect = lower value",0.978
same,normalized growth,"locus YHR079C, strain IRE1, stronger effect = lower value",0.959
same,normalized growth,"locus YHR094C, strain hxt1, stronger effect = lower value",0.982
same,normalized growth,"locus YHR129C, strain ARP1, stronger effect = lower value",0.968
same,normalized growth,"locus YHR142W, strain chs7, stronger effect = lower value",0.925
same,normalized growth,"locus YHR200W, strain rpn10, stronger effect = lower value",0.956
same,normalized growth,"locus YIL066C, strain RNR3, stronger effect = lower value",0.953
same,normalized growth,"locus YIL073C, strain SPO22, stronger effect = lower value",0.866
same,normalized growth,"locus YIL125W, strain kgd1, stronger effect = lower value",1
same,normalized growth,"locus YIR030C, strain dcg1, stronger effect = lower value",0.972
same,normalized growth,"locus YJL092W, strain hpr5, stronger effect = lower value",0.987
same,normalized growth,"locus YJL095W, strain BCK1 (second series), stronger effect = lower value",0.981
same,normalized growth,"locus YJL095W, strain BCK1, stronger effect = lower value",0.812 and 0.951
same,normalized growth,"locus YJL115W, strain asf1, stronger effect = lower value",1.01
same,normalized growth,"locus YJL129C, strain trk1, stronger effect = lower value",0.931
same,normalized growth,"locus YJL134W, strain LCB3, stronger effect = lower value",0.981
same,normalized growth,"locus YJL154C, strain vps35, stronger effect = lower value",0.992
same,normalized growth,"locus YJL164C, strain tpk1, stronger effect = lower value",0.952
same,normalized growth,"locus YJL166W, strain qcr8, stronger effect = lower value",0.944
same,normalized growth,"locus YJL168C, strain set2, stronger effect = lower value",0.972
same,normalized growth,"locus YJL187C, strain SWE1 (second series), stronger effect = lower value",0.958
same,normalized growth,"locus YJL187C, strain SWE1, stronger effect = lower value",0.987
same,normalized growth,"locus YJR066W, strain TOR1, stronger effect = lower value",0.93
same,normalized growth,"locus YKL009W, strain mrt4, stronger effect = lower value",0.956
